A short description of the assay: growth inhibition of WT strain, primary screen, mitochondrial fusion inhibitor project, WT and mutant strains, chemical genetic (AID 1362). The settings on record: mitochondrial fusion phenotypic screen, at 10 µM.
Where [1] appears, read: WT strain, growth inhibition, stronger effect = higher value.

SMILES strings stand for the structures. The whole screen tested about 190,000 compounds, of which about 4,000 (2.1%) were called active. The sample holds actives, similar compounds and a random draw of the others, so the mix is not that of the screen. Rule as the data show it: active = inhibition above about 58%; inactive = the rest, inconclusive results apart; tested in S. cerevisiae.

`C/C(N)=C(/C#N)C(=O)COC(=O)CNS(=O)(=O)c1ccc(C)cc1`: the inhibition (in general, the drop in the measured response relative to a control, in per cent) runs as follows: under setting [1], -9.23% (inactive); (mutant strain inhibition) 5.26%.
For `CCOC(=O)c1c(CN(C)C)n(-c2ccccc2)c2cc(Br)c(O)cc12`, in that order: 9.54% (inactive) and 7.76%.
The matching figures for `c1ccc(-c2cc(N3CCCCC3)c3ccccc3n2)cc1`: 36.4% (inactive) and 49.1%.
Turning to `COc1ccccc1-n1c(=S)[nH]c2c(sc(=S)n2-c2ccc(C)cc2C)c1=O`, the inhibition is -7.13% (inactive) under setting [1] and -4.6% (mutant strain inhibition).
As for `O=C(O)/C=C/c1ccc(S(=O)(=O)N2CCCCCC2)cc1`, the inhibition under setting [1] was -9.59% (inactive) and the inhibition (mutant strain inhibition) was found to be 10.2%.
Consider `O=C(Nc1nnc(C2COc3ccccc3O2)o1)c1ccc(F)cc1` (stereo unspecified), for which the inhibition was 62.7% (active) under setting [1] and 52.9% (mutant strain inhibition).
Take `Cc1ccc(COc2ccc(C(=O)NN)cc2)cc1`: the inhibition under setting [1] was 18.5% (inactive) and the inhibition (mutant strain inhibition) was 22.2%.
For `CC(=O)Nc1ccccc1OC(C)C(=O)N1CCC(C)CC1` (stereo unspecified), in that order: -7.46% (inactive) and 7.56%.
For `Cc1cccc(NC(=S)Nc2ccc3cn[nH]c3c2)c1`, in that order: 3.94% (inactive) and -1.45%.
For `CCOC(=O)C1=C(c2ccc(OC)cc2)C(=O)c2ccccc2C1=O`, in that order: 68.3% (active) and 20.7%.
As for `Cc1ccc(C)c(Cn2cnc3c(oc4ccccc43)c2=O)c1`, the inhibition is -1.67% (inactive) under setting [1] and -14.3% (mutant strain inhibition).
With `COc1ccc(OC)c(Cc2nnc(CCC(=O)NC3CCCC3)o2)c1`, the inhibition under setting [1] was -6.11% (inactive) and the inhibition (mutant strain inhibition) came to 1.25%.
In the case of `CC(NC(=S)Nc1ccccc1)C1COc2ccccc2O1` (stereo unspecified), the inhibition is, setting by setting: under setting [1], 5.96% (inactive); (mutant strain inhibition) 2.67%.
Consider `Cc1ccc(Nc2ccc(C(N)=O)cc2[N+](=O)[O-])cc1`, for which the inhibition was 2.16% (inactive) under setting [1] and -8.75% (mutant strain inhibition).
For `O=C1COc2ccc(C(=O)COC(=O)C3CC(O)CN3S(=O)(=O)c3ccc(Cl)cc3)cc2N1` (stereo unspecified), in that order: 7.83% (inactive) and 0.3%.
On to `CNC(=S)N/N=C/c1cn(Cc2ccc(C)cc2)c2ccccc12`, for which the inhibition by setting is: under setting [1], 74.4% (active); (mutant strain inhibition) 61.2%.
The matching figures for `Cc1cc(NS(=O)(=O)c2ccc(NC(=O)c3cccc(OC(F)F)c3)cc2)nc(C)n1`: -7.81% (inactive) and 6.49%.
As to `Cc1cc(C)n(-c2nnc(N3CCN(c4ccccc4)CC3)nn2)n1`, the inhibition under setting [1] is 12.1% (inactive) and the inhibition (mutant strain inhibition) was 10.8%.
For `COc1cccc(CC2(CO)CCCN(Cc3nc(-c4cccs4)oc3C)C2)c1` (stereo unspecified), in that order: 19.9% (inactive) and 6.17%.
For `O=C(c1ccc(CSc2ccccc2)cc1)N1CCCCCC1`, the inhibition under setting [1] is 38.9% (inactive) and the inhibition (mutant strain inhibition) is 19.1%.
For `c1cncc(-c2nnc3n2C2(CCCCC2)Cc2ccccc2-3)c1`, the inhibition runs as follows: under setting [1], 11.9% (inactive); (mutant strain inhibition) 5.15%.
In the case of `Cc1noc(C)c1COc1ccc2ccc(=O)oc2c1`, the inhibition is, setting by setting: under setting [1], 7.56% (inactive); (mutant strain inhibition) -14.3%.
With `Cc1ccc(NC(=S)N(CCN2CCCCC2)Cc2ccco2)cc1C`, the inhibition was 8.12% (inactive) under setting [1] and 24.1% (mutant strain inhibition).
Turning to `CCOC(=O)c1cnc(-c2ccccc2)nc1Oc1ccc(C)cc1`, the inhibition is 21.7% (inactive) under setting [1] and -24.7% (mutant strain inhibition).
As for `CCC1(CC)Cc2ccccc2-c2nc3ccccc3c(=O)n21`, the inhibition runs as follows: under setting [1], -30.3% (inactive); (mutant strain inhibition) 0.33%.
On to `CCN(CC)CCOC(=O)c1ccc(NC(=O)CNC(=O)c2ccccc2)cc1`, for which the inhibition reads like this: under setting [1], 19.4% (inactive); (mutant strain inhibition) 15.8%.
The matching figures for `O=C(CN1CCCCCC1)NCCN1C(=O)S/C(=C\c2ccccc2Cl)C1=O`: 2.91% (inactive) and -4.16%.
Turning to `O=C(COC(=O)c1ccncc1)c1ccccc1`, the inhibition runs as follows: under setting [1], -12.9% (inactive); (mutant strain inhibition) 3%.
For `Cc1ccc(-n2cc(CN(C)Cc3nccn3C)c(-c3cccc(C)c3)n2)cc1`, in that order: 78.8% (active) and 64.6%.
The matching figures for `CCOc1ccc2c(c1)C(c1ccc(C)cc1)=NNC(c1ccc(C)cc1)=N2`: 45.3% (inactive) and 35.7%.
`c1ccc(Nc2nc(N3CCOCC3)c3ccccc3n2)cc1`: the inhibition by setting is: under setting [1], 44.7% (inactive); (mutant strain inhibition) 45.5%.
For `CCC(C(=O)OCC(=O)Nc1ccc(C(=O)Nc2ccc(OC)cc2)cc1)c1ccccc1` (stereo unspecified), in that order: 12.9% (inactive) and -13.4%.
Turning to `Oc1c(CN2CCN(c3ccc(F)cc3)CC2)cc(Cl)c2cccnc12`, the inhibition was -1.47% (inactive) under setting [1] and -25% (mutant strain inhibition).
Regarding `Cc1ccc(NC(=S)N(Cc2ccco2)C(C)c2cccs2)cc1` (stereo unspecified), the inhibition runs as follows: under setting [1], 75.8% (active); (mutant strain inhibition) 51.5%.
The matching figures for `Cc1ccc(NC(=O)N2CCC(c3nc4c(nnn4Cc4c(F)cccc4Cl)c(=O)[nH]3)CC2)cc1`: -0.04% (inactive) and 3.09%.
For `O=C1CN(C(=O)COC(=O)c2cnc(Cl)c(Cl)c2)c2ccccc2N1`, in that order: -3.97% (inactive) and -29.4%.
For `CCc1ccc(-c2nn(-c3ccccc3)cc2CSC(=N)N)cc1`, in that order: 90.2% (active) and 35.6%.
With `CC(C)Cn1c(N)c(C(=O)NCc2cccs2)c2nc3ccccc3nc21`, the inhibition under setting [1] is 3.94% (inactive) and the inhibition (mutant strain inhibition) is 7%.
The matching figures for `Cc1ccc(C2=Nc3c(ccc4ccccc34)C(c3ccncc3)=NN2)cc1`: 67.9% (active) and 45.6%.
For `Cc1ccc(NC(=O)C(=O)NCC2CCN(C(=O)c3cccc([N+](=O)[O-])c3)CC2)cc1`, in that order: 2.01% (inactive) and -12.9%.
As for `COc1cc(OC)cc(-c2nnc(N(C)C(=O)c3ccncc3)s2)c1`, the inhibition runs as follows: under setting [1], -11% (inactive); (mutant strain inhibition) -7.45%.
Take `Cc1cc(=O)oc(C)c1C(=O)Nc1cnc2ccccc2c1`: the inhibition is 98.9% (active) under setting [1] and 96.3% (mutant strain inhibition).
Turning to `CN(C)C=NC(=O)c1cccn1-c1ncc(C(F)(F)F)cc1Cl`, the inhibition was 17.4% (inactive) under setting [1] and -2.64% (mutant strain inhibition).
